Where “and” joins values, the source holds several entries; their conditions need not be identical. Equal entries are not always repeated. Hit rate of the full screen: of about 5,500 compounds, about 2,000 (36%) were called active. Another 18% or so got no clear call; they are omitted. Rule as the data show it: active = normalized growth mostly below about 0.91 (no sharp cut-off); inconclusive = no clear call, values can overlap the other calls; inactive = mostly above about 0.92. The list shows a part of the results.
Assay: chemical genetic growth profiling, strain panel (AID 1159580);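 also: tested at 20 µM; growth read once vehicle control cultures reached saturation at 30 °C; 1 = growth at the plate median or of vehicle wells; lower values mean less growth of the strain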
Conditions: growth OD

Measured: normalized growth

O=C(CCc1ccc(O)cc1)c1c(O)cc(O)cc1O
inactive: S. cerevisiae deletion strains, locus YJR075W, strain HOC1, active compounds read low 1.01 | S. cerevisiae deletion strains, locus YKL009W, strain mrt4, active compounds read low 1.03 | S. cerevisiae deletion strains, locus YKL068W, active compounds read low 1 | S. cerevisiae deletion strains, locus YKL085W, strain MDH1 (second series), active compounds read low 1.02 | S. cerevisiae deletion strains, locus YKL085W, strain MDH1, active compounds read low 1.02 | S. cerevisiae deletion strains, locus YKL160W, strain elf1, active compounds read low 0.978 | S. cerevisiae deletion strains, locus YKL190W, strain CNB1, active compounds read low 1.01 | S. cerevisiae deletion strains, locus YKR001C, strain vps1, active compounds read low 1.02 | S. cerevisiae deletion strains, locus YKR026C, strain gcn3, active compounds read low 1.01 | S. cerevisiae deletion strains, locus YKR091W, strain srl3, active compounds read low 1.01 | S. cerevisiae deletion strains, locus YLL001W, strain dnm1, active compounds read low 0.985 | S. cerevisiae deletion strains, locus YLL026W, active compounds read low 1.01 | S. cerevisiae deletion strains, locus YLL041C, strain sdh2, active compounds read low 1.02 | S. cerevisiae deletion strains, locus YLR027C, strain aat2, active compounds read low 1.01 | S. cerevisiae deletion strains, locus YLR039C, strain RIC1, active compounds read low 1.04 | S. cerevisiae deletion strains, locus YLR058C, strain SHM2, active compounds read low 1.01 | S. cerevisiae deletion strains, locus YLR102C, strain apc9, active compounds read low 1 | S. cerevisiae deletion strains, locus YLR113W, strain HOG1, active compounds read low 0.966 | S. cerevisiae deletion strains, locus YLR221C, strain rsa3, active compounds read low 1 | S. cerevisiae deletion strains, locus YLR258W, strain gsy2, active compounds read low 1.03 | S. cerevisiae deletion strains, locus YLR262C, strain YPT6 (second series), active compounds read low 1.02 | S. cerevisiae deletion strains, locus YLR262C, strain YPT6, active compounds read low 1.02 | S. cerevisiae deletion strains, locus YLR268W, strain sec22, active compounds read low 0.997 | S. cerevisiae deletion strains, locus YLR320W, strain mms22, active compounds read low 1.02 | S. cerevisiae deletion strains, locus YLR330W, strain CHS5, active compounds read low 1.01 | S. cerevisiae deletion strains, locus YLR342W, strain FKS1 (second series), active compounds read low 1.02 | S. cerevisiae deletion strains, locus YLR342W, strain FKS1, active compounds read low 1.01 | S. cerevisiae deletion strains, locus YLR357W, strain rsc2, active compounds read low 0.955 | S. cerevisiae deletion strains, locus YLR370C, strain arc18, active compounds read low 1.01 | S. cerevisiae deletion strains, locus YLR371W, strain rom2, active compounds read low 1 | S. cerevisiae deletion strains, locus YLR384C, strain iki3, active compounds read low 1.02 | S. cerevisiae deletion strains, locus YLR418C, strain cdc73, active compounds read low 0.991 | S. cerevisiae deletion strains, locus YML016C, strain PPZ1, active compounds read low 1.01 | S. cerevisiae deletion strains, locus YML032C, strain rad52, active compounds read low 1.07 | S. cerevisiae deletion strains, locus YML120C, strain ndi1, active compounds read low 1.01 | S. cerevisiae deletion strains, locus YML124C, strain tub3, active compounds read low 1.01 | S. cerevisiae deletion strains, locus YMR058W, strain fet3, active compounds read low 0.968 | S. cerevisiae deletion strains, locus YMR078C, strain ctf18, active compounds read low 1.02 | S. cerevisiae deletion strains, locus YMR125W, strain sto1, active compounds read low 1 | S. cerevisiae deletion strains, locus YMR129W, active compounds read low 1.02 | S. cerevisiae deletion strains, locus YMR205C, strain PFK2, active compounds read low 1.01 | S. cerevisiae deletion strains, locus YMR223W, strain ubp8, active compounds read low 1.04 | S. cerevisiae deletion strains, locus YMR231W, strain pep5, active compounds read low 0.988 | S. cerevisiae deletion strains, locus YMR263W, strain SAP30, active compounds read low 0.991 | S. cerevisiae deletion strains, locus YMR307W, strain GAS1, active compounds read low 0.986 and 1.01 | S. cerevisiae deletion strains, locus YNL067W, strain RPL9B, active compounds read low 0.994 | S. cerevisiae deletion strains, locus YNL071W, strain lat1, active compounds read low 1.03 | S. cerevisiae deletion strains, locus YNL128W, strain TEP1, active compounds read low 0.995 | S. cerevisiae deletion strains, locus YNL153C, strain GIM3, active compounds read low 0.991 and 0.975 | S. cerevisiae deletion strains, locus YNL175C, strain NOP13, active compounds read low 1 | S. cerevisiae deletion strains, locus YNL183C, strain NPR1, active compounds read low 0.947 | S. cerevisiae deletion strains, locus YNL197C, strain WHI3, active compounds read low 1 | S. cerevisiae deletion strains, locus YNL209W, strain ssb2, active compounds read low 1 | S. cerevisiae deletion strains, locus YNL224C, strain SQS1, active compounds read low 0.997 | S. cerevisiae deletion strains, locus YNL233W, strain BNI4, active compounds read low 0.985 | S. cerevisiae deletion strains, locus YNL248C, strain rpa49, active compounds read low 1.03 | S. cerevisiae deletion strains, locus YNL250W, strain rad50, active compounds read low 1.03 | S. cerevisiae deletion strains, locus YNL271C, strain bni1, active compounds read low 1.01 | S. cerevisiae deletion strains, locus YNL298W, strain CLA4, active compounds read low 1.03 | S. cerevisiae deletion strains, locus YNL307C, strain MCK1, active compounds read low 1.03 | S. cerevisiae deletion strains, locus YNL322C, strain KRE1 (second series), active compounds read low 0.978 | S. cerevisiae deletion strains, locus YNL322C, strain KRE1, active compounds read low 1 and 0.999 | S. cerevisiae deletion strains, locus YNR049C, strain mso1, active compounds read low 1.01 | S. cerevisiae deletion strains, locus YNR052C, strain pop2, active compounds read low 1.02 | S. cerevisiae deletion strains, locus YOL006C, strain TOP1, active compounds read low 1.02 | S. cerevisiae deletion strains, locus YOL012C, strain htz1 0.845 | S. cerevisiae deletion strains, locus YOL147C, strain pex11, active compounds read low 1.01 | S. cerevisiae deletion strains, locus YOR001W, strain rrp6, active compounds read low 1.03 | S. cerevisiae deletion strains, locus YOR061W, strain CKA2, active compounds read low 0.998 | S. cerevisiae deletion strains, locus YOR069W, strain VPS5, active compounds read low 0.995 | S. cerevisiae deletion strains, locus YOR070C, strain gyp1, active compounds read low 1.02 | S. cerevisiae deletion strains, locus YOR080W, strain dia2, active compounds read low 1.01 | S. cerevisiae deletion strains, locus YOR083W, strain WHI5 (second series), active compounds read low 1.01 | S. cerevisiae deletion strains, locus YOR083W, strain WHI5, active compounds read low 0.982 | S. cerevisiae deletion strains, locus YOR106W, strain vam3, active compounds read low 1.02 | S. cerevisiae deletion strains, locus YOR136W, strain idh2, active compounds read low 1.02 | S. cerevisiae deletion strains, locus YOR144C, strain elg1, active compounds read low 1 | S. cerevisiae deletion strains, locus YOR184W, strain ser1, active compounds read low 1.07 | S. cerevisiae deletion strains, locus YOR231W, strain MKK1, active compounds read low 0.983 | S. cerevisiae deletion strains, locus YOR265W, strain rbl2, active compounds read low 1 | S. cerevisiae deletion strains, locus YOR270C, strain vph1, active compounds read low 1.06 | S. cerevisiae deletion strains, locus YOR290C, strain snf2, active compounds read low 0.982 | S. cerevisiae deletion strains, locus YOR316C, strain cot1, active compounds read low 0.996 | S. cerevisiae deletion strains, locus YPL051W, strain arl3, active compounds read low 0.983 | S. cerevisiae deletion strains, locus YPL055C, strain LGE1, active compounds read low 0.992 and 1.01 | S. cerevisiae deletion strains, locus YPL078C, strain atp4, active compounds read low 1 | S. cerevisiae deletion strains, locus YPL106C, strain sse1, active compounds read low 0.976 | S. cerevisiae deletion strains, locus YPL240C, strain hsp82, active compounds read low 1.01 | S. cerevisiae deletion strains, locus YPL241C, strain CIN2, active compounds read low 1 | S. cerevisiae deletion strains, locus YPL256C, strain CLN2, active compounds read low 0.961 | S. cerevisiae deletion strains, locus YPR119W, strain clb2, active compounds read low 1.01 | S. cerevisiae deletion strains, locus YPR141C, strain kar3, active compounds read low 1.02 | S. cerevisiae deletion strains, locus YPR163C, strain tif3, active compounds read low 1.02 | S. cerevisiae deletion strains, locus YPR167C, strain met16, active compounds read low 1.01 | S. cerevisiae deletion strains, strain wtn01, active compounds read low 0.978 | S. cerevisiae strains, strain wild type, active compounds read low 0.998

Reference: PubChem BioAssay AID1159580 (chemical genetic matrix, 2015)
